From PubChem
SRC3 inh: human NCOA3 inhibition. inhibition, % at 3.6 µM. 360,000 tested, 0.17% active. HEK293 GAL4-SRC3 luciferase reporter, luminescence. AID 588352. Q9Y6Q9;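 active means inhibition above a per-campaign cutoff, the mean of all compounds plus 3 SD, cut at about 60% in these data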;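 further: 0% = DMSO-treated cells and 100% = gossypol-treated cells at 36 µM; higher means less SRC3-driven luciferase light from the GAL4 reporter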
SRC2 inh: inhibits human steroid receptor coactivator 2; Q15596; HEK293 GAL4-SRC2 luciferase reporter, luminescence; inhibition, % at 9 µM; 370,000 tested, 0.17% active; AID 651957;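 active means inhibition above the mean inhibition of all tested compounds plus 3 SD, set per campaign, cut at about 52% in these data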;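 further: 0% = DMSO treated cells and 100% = cells given Gossypol at 36 µM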
LRH-1 inv ag: NR5A2 inverse agonism in reporter assay; 360,000 tested, 0.13% active; inhibition, % at 3.6 µM; O00482; HEK293T StAR-luciferase reporter, LRH-1 transfected, 24 h;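 active means inhibition above the mean inhibition of all tested compounds plus 3 SD, cut at about 73% in these data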;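 further: 0% = DMSO wells and 100% = reporter-only cells lacking LRH-1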
Gli-Sufu block: antagonists of Gli-Sufu signaling; AID 588413; 340,000 tested, 0.74% active; Sufu-KO-LIGHT fibroblasts, Gli luciferase reporter luminescence; inhibition, % at 5 µM;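 active means inhibition above about 55%, limit read from the data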;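 further: 0% = DMSO-treated cells and 100% = wells with medium but no cells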
NR2F2 inh: NR2F2 (human) inhibition, primary screen; 370,000 tested, 0.7% active; inhibition, % at 8.6 µM; P24468; HEK293T NGFI-A luciferase reporter, luminescence;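 active means inhibition above a per-plate cutoff, mean inhibition of test wells between control levels plus 3 SD, cut at about 38% in these data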;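 further: cells cotransfected with COUP-TFII expression vector driving the NGFI-A reporter; 0% = median of COUP-TF2 test wells and 100% = reporter-only cells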
Target sequence (P24468 whole entry, looked up): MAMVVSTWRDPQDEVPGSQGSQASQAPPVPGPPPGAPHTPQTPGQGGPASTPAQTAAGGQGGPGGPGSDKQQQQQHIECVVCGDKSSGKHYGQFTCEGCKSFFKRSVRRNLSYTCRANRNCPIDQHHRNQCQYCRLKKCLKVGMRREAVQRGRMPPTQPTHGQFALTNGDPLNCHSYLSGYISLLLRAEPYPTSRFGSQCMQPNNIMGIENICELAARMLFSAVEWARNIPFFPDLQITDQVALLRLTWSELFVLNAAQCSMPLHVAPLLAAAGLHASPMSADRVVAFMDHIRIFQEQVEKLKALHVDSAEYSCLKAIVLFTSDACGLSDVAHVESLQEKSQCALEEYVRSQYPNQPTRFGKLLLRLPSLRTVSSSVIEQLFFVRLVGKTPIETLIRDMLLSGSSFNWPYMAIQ
SRC1 inh: inhibits human SRC1 coactivator | inhibition, % at 3.6 µM | 360,000 tested, 0.12% active | AID 588354 | HEK293 GAL4-SRC1 luciferase reporter, luminescence | Q15788;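 active means inhibition above the campaign mean plus 3 SD, with each screening campaign given its own cutoff, cut at about 60% in these data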;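 further: 0% = DMSO treated cells and 100% = gossypol at 36 µM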
Gli antag conf: confirmation of Gli-SUFU pathway antagonists; shares compounds with Gli-Sufu block; Sufu-KO-LIGHT cells, Gli luciferase reporter, luminescence; inhibition, % at 5 µM; 2,500 tested, 40% active; AID 602428;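 active means mean inhibition at 5 µM reaching about 45%, limit read from the data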;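 further: plate controls were DMSO-treated cells for no effect and wells lacking cells for full effect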
Gli cytotox: cytotoxicity counter-screen for Gli-SUFU antagonists; AID 651994; shares compounds with Gli-Sufu block; Sufu-KO-LIGHT cells cytotoxicity, ATP luminescence; 2,500 tested, 32% active; cytotoxicity, % at 5 µM;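 active means mean cytotoxicity at 5 µM above about 25%, limit read from the data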;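 further: cells exposed to compound overnight for roughly 16 to 18 hours; plate controls were DMSO wells with cells for no effect and medium without cells for full effect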
Wnt3a cs: counter-screen for Gli-SUFU antagonists: Wnt3a reporter inhibition; shares compounds with Gli-Sufu block; Wnt-LIGHT cells, Wnt3a-driven luciferase reporter, luminescence; inhibition, % at 6.25 µM; 2,500 tested, 20% active; AID 651995;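 active means mean inhibition above about 25%, limit read from the data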
Starred values were filed as active, the others as inactive; x = no result shown. Only some compounds are listed: those with a hit (about 1.2% of all), similar ones and a draw of the others.

SMILES	SRC3 inh	SRC2 inh	LRH-1 inv ag	Gli-Sufu block	NR2F2 inh	SRC1 inh	others
COc1ccc(CC2=NCCc3cc(OC)c(OC)cc32)cc1OC	-4	-11	-10	x	-6	16
CCCCCCn1c(=O)c(C(=O)Nc2cnccn2)c(O)c2ccccc21	5	-36	9	78*	-7	-13	Gli antag conf=79*;Gli cytotox=-7;Wnt3a cs=30*
Cn1c(NN=O)nc2ccccc21	4	-6	14	83*	18	2	Gli antag conf=37;Gli cytotox=23;Wnt3a cs=12
Cc1nc2cc(-c3ccc(Cl)cc3)nn2c(C)c1CCC(=O)N1CCC2(CC1)OCCO2	17	56*	-3	15	-9	-4
COc1ccc2c(c1)/C(=C/c1cnc[nH]1)C(=O)N2	29	-4	82*	-23	-14	25
COc1ccccc1CN1CCN(C(=O)COc2cccc(C)c2)CC1	-8	-3	-4	94*	3	-14	Gli antag conf=10;Gli cytotox=27*;Wnt3a cs=-37
COc1ccc(O)c2c(=O)c3c(OC)cc4c(c3oc12)C1C=COC1O4 (configuration not stated)	7	-13	13	60*	11	-5	Gli antag conf=69*;Gli cytotox=37*;Wnt3a cs=20
CC(C)Sc1nnc([C@@H](N)Cc2ccccc2)o1	-4	-16	-5	-6	-19	-26
O=c1[nH]c2ccccc2n1C1CCN(C(c2cc3ccccc3o2)c2nnnn2-c2ccc3c(c2)OCCO3)CC1 (configuration not stated)	24	-27	-8	x	-14	44
CCOC(=O)[C@]12Cc3cc(Cl)ccc3[C@H]1N(C1CCCCC1)C(=O)c1ccccc12	x	x	85*	x	x	x
CC(C)(C)c1cc(C=C(C#N)C#N)cc(C(C)(C)C)c1O	81*	-3	76*	88*	2	61
O=C1/C(=C/c2ccccc2)C[C@@]2(O)[C@H]3Cc4ccc(O)c5c4[C@@]2(CCN3CC2CC2)C1O5 (some centres not stated)	83*	x	84*	-16	x	86*
Cc1cc(/C=C2\C(=O)NC(=O)N(C)C2=O)c(C)n1-c1ccc2c(c1)OCO2	10	-16	9	69*	-6	-18	Gli antag conf=23;Gli cytotox=-1;Wnt3a cs=-20
COC(=O)C1=C(c2c(C)noc2C)C[C@@H]2CC[C@H]1N2C(=O)NCCCOC(C)C	-9	-43	4	-4	-21	-1
C[C@]12CCC3C(CC[C@H]4C[C@@H](O)CC[C@]34C)[C@H]1C=CC2=O (some centres not stated)	-1	8	13	6	1	-12
CCCC(=O)c1cc(CP(=O)(OCC)OCC)oc1C	15	-14	-7	-1	-5	4
CCC1CN1P(=O)(c1ccccc1)N1CC1CC (configuration not stated)	1	-7	-1	3	2	-11
COc1ccc(C(O)CNC(C)C)c(F)c1OC (configuration not stated)	6	-19	4	3	-22	4
CCC12CN3CCN(CC(C3)/C1=N/NC(N)=O)C2	15	-7	10	61*	-6	2	Gli antag conf=18;Gli cytotox=-7;Wnt3a cs=15
N#CC(Br)Br	7	1	10	-3	-16	8
Cc1ccsc1CNCCc1ccccc1F	0	-11	-9	4	-6	12
Cc1ccc(-c2cc(-c3ccc(C)cc3)[n+](-c3ccc(C(=O)[O-])cc3)c(-c3ccc(C)cc3)c2)cc1	5	-7	1	8	7	-9
Oc1ccc2c3c1O[C@H]1c4[nH]c5c(c4CC4(O)C(C2)N(CC2CC2)CCC314)CC1(O)[C@H]2Cc3ccc(O)c4c3[C@@]1(CCN2CC1CC1)C5O4 (some centres not stated)	x	4	x	x	-2	x
C[C@H]1O[C@@H](OC2CC[C@]3(C=O)[C@H]4CC[C@]5(C)[C@@H](C6=CC(=O)OC6)CC[C@]5(O)[C@@H]4CC[C@]3(O)C2)CC2OC(C)(C)OC21 (some centres not stated)	86*	60*	99*	13	75*	81*
CC1CCCC(C2(O)C(=O)Nc3ccccc32)C1=O (configuration not stated)	9	-1	5	96*	-5	-6	Gli antag conf=31;Gli cytotox=15;Wnt3a cs=10
SMILES	SRC3 inh	SRC2 inh	LRH-1 inv ag	Gli-Sufu block	NR2F2 inh	SRC1 inh	others
Cc1cc(-c2ccccc2)cc(C)[n+]1Cc1ccccc1	23	24	26	79*	3	10	Gli antag conf=84*;Gli cytotox=17;Wnt3a cs=32*
Cc1c2ccncc2c(C)c2c1[nH]c1ccccc12	60	x	65	7	x	64*
Cc1cc(OCC(=O)N2C[C@H]3C[C@@H](C2)c2cccc(=O)n2C3)c2c(C)c(C)c(=O)oc2c1	10	-26	19	-16	-1	-10
COc1ccc(C(c2nnnn2-c2ccc(OC)cc2)N2CCC(n3c(=O)[nH]c4ccccc43)CC2)cc1 (configuration not stated)	17	10	12	x	5	24
COC(=O)[C@H]1C[C@@]2(C)c3ccccc3N[C@H]2N1	x	-8	x	x	-4	x
COc1ccc(CN2Cc3cc(N4CCCCC4)ccc3-n3nncc3C2)cc1	9	4	0	x	-9	-9
Nc1ccc(Cc2ccc(N)cc2)cc1	7	9	-5	3	0	9
CCC(=O)[C@@H](C)[C@@H](O)[C@H](C)C[C@@H](C)C1OC(=O)C[C@@]2(O)CC=C(C)C(O2)C(C)=CCCC[C@H](O[C@H]2C[C@@H](OC(N)=O)[C@H](O)[C@@H](C)O2)C=C[C@H](C)C[C@H]1C (some centres not stated)	x	x	85*	x	x	x
COC(=O)[C@]12OC[C@]34C([C@@H](O)[C@@H]1O)[C@]1(C)CC(=O)C(O)=C(C)[C@@H]1C[C@H]3OC(=O)[C@H](O)[C@@H]24 (some centres not stated)	69*	61*	99*	33	76*	81*
CCN(CC)C(=O)c1ccc(NC(=O)CSc2nnnn2-c2cc(OC)ccc2OC)cc1	14	2	19	70*	20	-14	Gli antag conf=23;Gli cytotox=7;Wnt3a cs=21
CC(NCc1cccc(Cl)c1Cl)C(O)c1ccccc1 (configuration not stated)	6	-10	15	97*	-16	-2	Gli antag conf=17;Gli cytotox=1;Wnt3a cs=-3
CC(C)C(NC(=O)C(C(C)C)N(C)C)C(=O)N(C)C(C(=O)N1CCCC1C(=O)N1CCCC1C(=O)NCc1ccccc1)C(C)C (configuration not stated)	19	16	27	51	-54	-7	Gli antag conf=57*;Gli cytotox=52*;Wnt3a cs=14
